The list is not random: actives were taken first. Their share in the collection is about 14%.
USP28 inh: inhibitors of human USP28 deubiquitinase | purified USP28, Ub-rhodamine cleavage fluorescence, 30 min | inhibition, % at 25 µM | actives 3% (n = 47,000) | AID 1645857
USP30 block: human USP30 deubiquitinase inhibition | Q70CQ3 | purified USP30, Ub-rhodamine cleavage fluorescence | inhibition, % at 25 µM | actives 5.3% (n = 47,000)
USP8 inh: human USP8 deubiquitinase inhibition; purified USP8, Ub-rhodamine cleavage fluorescence, 30 min; inhibition, % at 20 µM; AID 1645853; actives 4.2% (n = 47,000); P40818
USP17 block: human USP17-like deubiquitinase inhibition; actives 6.5% (n = 47,000); inhibition, % at 50 µM; A8MUK1; purified USP17, Ub-rhodamine cleavage fluorescence, 3 h
USP10 block: human USP10 deubiquitinase inhibition; purified USP10, Ub-rhodamine fluorescence, 60 min; Q14694; inhibition, % at 20 µM; actives 1.1% (n = 47,000)
An asterisk follows results filed as active. Rule as the data show it: active = inhibition above about 30%; inactive = the rest.

What do the screens show for `O=C(NCc1ccc2c(c1)OCO2)c1nc(-n2cnnc2)ccc1Br`?
USP28 inh: 10.4; USP30 block: 39.4*; USP8 inh: -5.8; USP17 block: 34.5*; USP10 block: 7.3

Results for COc1ccc(C(=O)COC(=O)/C=C/c2ccc(S(=O)(=O)Nc3cccc(S(N)(=O)=O)c3)cc2)cc1 ?
USP28 inh: 43.4*; USP30 block: 21.7; USP8 inh: -6.2; USP17 block: 10.2; USP10 block: 22.6

What do the screens show for `COc1cc2cc(CN(Cc3cccnc3)C(=O)Nc3ccc(Cl)cc3)c(=O)[nH]c2cc1OC`?
USP28 inh: -13.2; USP30 block: 39.6*; USP8 inh: 2.1; USP17 block: 11.5; USP10 block: -2.6

Results for N=C1C(c2nc3ccccc3s2)=C(O)CN1Cc1cccc(F)c1 ?
USP28 inh: -7.1; USP30 block: -48.4; USP8 inh: 0.3; USP17 block: -21.3; USP10 block: -6.5

What do the screens show for `CN(C)c1ccc(NC(=O)c2ccc(Cn3cc([N+](=O)[O-])cn3)cc2)cc1`?
USP28 inh: 27.9; USP30 block: -54.9; USP8 inh: 45.7*; USP17 block: 29.5; USP10 block: 3.2

What do the screens show for `O=C(NCCN1CCCC1)c1nc2c(o1)CN(CC1CC1)C2`?
USP28 inh: 0.1; USP30 block: 0.2; USP8 inh: -58.3; USP17 block: -0.3; USP10 block: -1.7

What do the screens show for `COc1ccccc1CC(=O)N1CCC(c2nn(CCN)c3nccnc23)C1` (centres undefined)?
USP28 inh: 5.2; USP30 block: 34.6*; USP8 inh: 5.5; USP17 block: 9.6; USP10 block: -0.4

How did O=C(CC1C(=O)Nc2ncnn21)Nc1ccc(Cl)cc1 (centres undefined) do in these assays?
USP28 inh: 0.1; USP30 block: 2.6; USP8 inh: -4.2; USP17 block: 2.8; USP10 block: -1.2

Results for O=C(COc1ccc(F)cc1)Nc1cnc(-c2ccc(Cl)cc2)nc1 ?
USP28 inh: 23.3; USP30 block: 35.3*; USP8 inh: 95.5*; USP17 block: 74.3*; USP10 block: 6.6

What do the screens show for `CC(Sc1nc2ncc(Cl)cc2[nH]1)C(=O)Nc1ccc2c(c1)OCO2` (centres undefined)?
USP28 inh: 18.9; USP30 block: -13.0; USP8 inh: 37.5*; USP17 block: 25.3; USP10 block: -7.1

How did CCc1ccc(-n2nc(C)c3c2NC(=O)CC3C(=O)c2ccc3c(c2)OCCO3)cc1 (centres undefined) do in these assays?
USP28 inh: -0.1; USP30 block: -1.6; USP8 inh: -1.0; USP17 block: 56.8*; USP10 block: 1.0

How did Cc1nn(Cc2ccccc2)c2sc(C(=O)N3CCN(Cc4ccncc4)CC3)cc12 do in these assays?
USP28 inh: -4.3; USP30 block: -12.2; USP8 inh: -2.9; USP17 block: -4.9; USP10 block: -3.9

How did COc1ccc(CCNC(=O)CCCCn2c(=O)c3ccccc3n(Cc3cccc(F)c3)c2=O)cc1OC do in these assays?
USP28 inh: 9.3; USP30 block: 54.9*; USP8 inh: -2.9; USP17 block: 59.8*; USP10 block: 2.4

What do the screens show for `Cc1cccc(N2CCN(C(=O)Cn3cc(-c4ccccc4)oc3=O)CC2)c1`?
USP28 inh: -13.6; USP30 block: -23.8; USP8 inh: 13.9; USP17 block: -12.8; USP10 block: -2.1

Results for CC1=C(c2ccc(C)c(C)c2)S(=O)(=O)NC1=NCC(=O)NCCc1ccc(C)cc1 ?
USP28 inh: 31.8*; USP30 block: 69.0*; USP8 inh: 4.0; USP17 block: 14.9; USP10 block: 5.6

Results for O=C(Cc1ccccc1)NCc1nc(-c2cccc(-c3ccn[nH]3)c2)no1 ?
USP28 inh: 7.7; USP30 block: 7.4; USP8 inh: 0.8; USP17 block: -0.3; USP10 block: -2.1

What do the screens show for `C=C[C@]1(C)C[C@@H](O)[C@@]2(C)C3C(=O)CC[C@@]3(CC[C@H]2C)[C@@H](C)[C@@H]1O` (some centres undefined)?
USP28 inh: 4.5; USP30 block: 13.0; USP8 inh: 0.1; USP17 block: 2.4; USP10 block: -0.2

What do the screens show for `CC(C)c1nc2sc3c(N(CCO)CCO)ncnc3c2c2c1COC(C)(C)C2`?
USP28 inh: 19.5; USP30 block: 59.6*; USP8 inh: 5.2; USP17 block: 9.9; USP10 block: -5.7

How did Cc1cccc(NC(=O)Cn2c(=O)n(-c3cc(C)cc(C)c3)c(=O)c3sccc32)c1 do in these assays?
USP28 inh: 3.5; USP30 block: 24.3; USP8 inh: 24.5; USP17 block: 11.8; USP10 block: 19.5

Results for CCn1c(SCc2nc(N)c3ccccc3n2)nc2ccccc21 ?
USP28 inh: 41.8*; USP30 block: 38.7*; USP8 inh: 33.4*; USP17 block: 54.1*; USP10 block: -2.8

Results for O=C(O)CCc1nc2cc(C(F)(F)F)ccc2n(Cc2ccccc2)c1=O ?
USP28 inh: 12.4; USP30 block: 0.1; USP8 inh: 8.7; USP17 block: 41.4*; USP10 block: 0.0

How did C[C@]12C(=O)N(c3ccccc3C(=O)NCCc3ccccc3)C(=O)N1CCc1c2[nH]c2ccccc12 do in these assays?
USP28 inh: 13.5; USP30 block: 24.4; USP8 inh: 0.2; USP17 block: 41.2*; USP10 block: -2.7

What do the screens show for `CC1=C(C(=O)N2CCCCC2)C(c2cccs2)n2c(nc3ccccc32)N1` (centres undefined)?
USP28 inh: -24.2; USP30 block: -85.4; USP8 inh: -4.5; USP17 block: -19.3; USP10 block: -1.0

What do the screens show for `NS(=O)(=O)c1ccc(C(=O)Nc2cccc(-c3ccc4nncn4n3)c2)cc1`?
USP28 inh: 3.4; USP30 block: 0.0; USP8 inh: 33.8*; USP17 block: 8.6; USP10 block: 1.5

What do the screens show for `O=C(CCS(=O)(=O)c1ccc2c(c1)OCC(=O)N2)Nc1ccc(Cl)cc1`?
USP28 inh: -4.6; USP30 block: -1.4; USP8 inh: 9.0; USP17 block: -5.6; USP10 block: 1.7

How did CN(C)CCc1cc2c(c3c1ccc1ccccc13)OCO2 do in these assays?
USP28 inh: 74.7*; USP30 block: 31.3*; USP8 inh: 7.9; USP17 block: 16.6; USP10 block: -2.0

What do the screens show for `O=C(Nc1ccccc1)c1cncc(NS(=O)(=O)c2ccc3c(c2)OCCO3)c1`?
USP28 inh: -11.0; USP30 block: -57.1; USP8 inh: -89.2; USP17 block: -31.6; USP10 block: -0.8

Results for COc1ccc(Cl)cc1NC(=O)Cn1c(=O)n(CCCC(=O)NCc2ccc(C)cc2)c(=O)c2sccc21 ?
USP28 inh: -1.6; USP30 block: 19.7; USP8 inh: 67.6*; USP17 block: 20.0; USP10 block: 69.4*

What do the screens show for `COc1ccccc1-c1c(NC(=O)c2ccc(C)cc2)n(C)c2ccccc2c1=O`?
USP28 inh: 7.2; USP30 block: 21.4; USP8 inh: 9.0; USP17 block: -0.2; USP10 block: -1.2

Results for Cc1ccc(N2CC(c3nc4ccccc4n3CCOc3cccc(C)c3)CC2=O)cc1 (centres undefined) ?
USP28 inh: 15.9; USP30 block: 47.2*; USP8 inh: 94.6*; USP17 block: 48.3*; USP10 block: 69.4*

How did COc1ccc(NC(C)C(=O)N2CC(=O)Nc3ccccc32)cc1 (centres undefined) do in these assays?
USP28 inh: 3.1; USP30 block: 13.3; USP8 inh: 19.3; USP17 block: 14.0; USP10 block: 0.7

Source: PubChem
